According to PubChem BioAssay:

assay: yeast transport mutant growth inhibition pilot in 384-well plates, post-Golgi transport modulator project (AID 636; in the data active = inhibition above about 31%); details: absorbance 615 nm, about 18 h, hits give high values

inhibition, inactive:
CCc1nnc(NC(=O)C2CCCN2S(=O)(=O)c2ccc(C)cc2)s1 (centres undefined) -6.35%
COC(=O)C1=C(C)C(c2cccs2)NC(=O)N1C (centres undefined) -6.13%
CCOC(=O)CSc1nnc([C@H](C)NC(=O)OC(C)(C)C)o1 -5.58%
O=C1CC(N2CCN(c3ccc(Cl)c(Cl)c3)CC2)C(=O)N1 (centres undefined) -2.84%
CCC(C)(C)n1nnnc1C(c1ccncc1)N1CCN(c2cccc(OC)c2)CC1 (centres undefined) -2.67%
COc1cccc(C(=O)OCn2nnc3ccccc3c2=O)c1 -0.13%
O=C(O)CCc1ccc(-c2ccc(F)cc2)n1CC(=O)O -7.12%
COC(=O)c1ccccc1S(=O)(=O)N(CCCO)Cc1cc2c(C)ccc(C)c2[nH]c1=O -4.73%
COC(=O)c1ccc(-c2ccc(CNCC(O)c3ccccc3)o2)cc1 (centres undefined) -2.03%
COC(=O)Nc1ccc(S(=O)(=O)N2CCN(c3ccc(F)cc3)CC2)cc1 -4.61%
O=C(Nc1ccc(O)cc1)C1CCCN1S(=O)(=O)c1ccc(F)cc1 (centres undefined) -1.47%
CCc1ccc(C=NC23CN4CN(CN(C4)C2)C3)s1 1.17%
Cc1nnc(SCC(=O)N2c3ccccc3CC2C)s1 (centres undefined) -1.73%
COc1ccccc1S(=O)(=O)n1cc(Cc2ccccc2)c(N)n1 -2.37%

assay: growth suppression of yeast trafficking mutant, preliminary HTS, modulators of trafficking downstream of Golgi apparatus project, 1536-format plate, OD 615 nm (AID 637); details: yeast transport mutant growth, absorbance 615 nm, 18 h; hits give high values

inhibition, inactive:
O=S(=O)(Nc1ccc(Cc2ccncc2)cc1)N1CCCC1 -1.97%
CCn1c(=O)cc(OCC(=O)NCCCN2CC(C)CC(C)C2)c2ccccc21 (centres undefined) -2.55%
Nn1c(SCC(=O)Nc2ccc3c(c2)OCO3)nnc1C1CC1 8.25%
CCOP(=O)(c1ccc(N(C)C)cc1)C(O)c1ccccc1OC (centres undefined) -3.65%
COc1ccc(C(=O)N2CCSC2=S)cc1OC -1.67%
O=c1c2nnn(Cc3ccccc3)c2ncn1-c1ccccc1 4.1%
CCOc1ccc(NC(=O)CN(C)S(=O)(=O)c2cccs2)cc1 1.45%
O=c1[nH]c(SCc2cc(=O)n3ccccc3n2)nc2c1CCC2 -2.22%
Cc1ccc(O)c(NC(=O)COc2cc(C)ccc2C)c1 -10.3%
N#Cc1cc2sc3nnc(-c4ccncc4)n3c2cc1C#N 7.94%
CCOc1cc(C2c3c(n[nH]c3C)C(=O)N2c2ccc(Br)cc2)ccc1O (centres undefined) 3.44%
Cc1cc(NC(=O)CSc2ccc(Cl)cc2)no1 22.3%
CC(C)[C@H](NC(=O)NC1CCCC1)C(=O)O -9.34%
CCOC(=O)c1[nH]c2ccc(OC)cc2c1NC(=O)CCN1CCC(C)CC1 -8.73%
CCc1nc(C)c(-c2ccccc2)c(=O)[nH]1 -8.39%
CN(C)c1ccc(NC(=O)CSCc2nc3c(nnn3Cc3ccc(F)cc3)c(=O)[nH]2)cc1 0%
COc1ccc(C2CC(=O)c3cnc(NC(=O)c4ccccc4OC)nc3C2)c(OC)c1 (centres undefined) 1.15%
Cc1cnc(NC(=O)CSc2nc3ccccc3c(=O)[nH]2)s1 -6.19%
CCCOc1ccc(OCCSc2ncccn2)cc1 -0.79%
Cc1nnc(C)c2c(C)n(-c3ccc(Br)cc3)c(C)c12 1.61%
COC(=O)c1cc(O)c(OCc2ccccc2)c(O)c1 -7.09%
O=C(c1ccc(Br)o1)N(c1ccc(Br)cc1)C1C=CS(=O)(=O)C1 (centres undefined) 21%
Cc1nn(-c2ccccc2)c(C)c1C(=O)OCC(=O)c1c(N)n(CC(C)C)c(=O)n(C)c1=O 4.75%
CC(=O)N1CCc2cc(S(=O)(=O)NC(C(=O)NCc3ccccc3)C(C)C)ccc21 (centres undefined) -10%
N#CC1=C(N)Oc2n[nH]c(-c3cccs3)c2C1c1cccs1 (centres undefined) -1.31%
Cc1cc(C(=O)CN2C(=O)c3ccccc3C2=O)c(C)n1Cc1cccs1 0%
CCc1nnc(NC(=O)C2CCCN2S(=O)(=O)c2ccc(C)cc2)s1 (centres undefined) 6.07%
COC(=O)C1=C(C)C(c2cccs2)NC(=O)N1C (centres undefined) 1.48%
CCOC(=O)CSc1nnc([C@H](C)NC(=O)OC(C)(C)C)o1 -10.2%
O=C1CC(N2CCN(c3ccc(Cl)c(Cl)c3)CC2)C(=O)N1 (centres undefined) 27.7%
CCC(C)(C)n1nnnc1C(c1ccncc1)N1CCN(c2cccc(OC)c2)CC1 (centres undefined) 4.26%
COc1cccc(C(=O)OCn2nnc3ccccc3c2=O)c1 16.5%
O=C(O)CCc1ccc(-c2ccc(F)cc2)n1CC(=O)O -1.43%
COC(=O)c1ccccc1S(=O)(=O)N(CCCO)Cc1cc2c(C)ccc(C)c2[nH]c1=O -5.25%
COC(=O)c1ccc(-c2ccc(CNCC(O)c3ccccc3)o2)cc1 (centres undefined) 1.83%
COC(=O)Nc1ccc(S(=O)(=O)N2CCN(c3ccc(F)cc3)CC2)cc1 9.84%
O=C(Nc1ccc(O)cc1)C1CCCN1S(=O)(=O)c1ccc(F)cc1 (centres undefined) 1.64%
CCc1ccc(C=NC23CN4CN(CN(C4)C2)C3)s1 -3.61%
Cc1nnc(SCC(=O)N2c3ccccc3CC2C)s1 (centres undefined) 0.81%
COc1ccccc1S(=O)(=O)n1cc(Cc2ccccc2)c(N)n1 -6.51%
